RGS12 GoLoco inh = RGS12 GoLoco-Gai1 interaction inhibition; Potency, µM (top dose mostly 61.6 µM), actives largely listed as inhibitors; AID 880; Gai1:RGS12 GoLoco peptide FP, rhodamine, 10 min; 230,000 compounds, 0.44% hits; P63096; active means well fitted inhibition curve with a large enough effect, not every such curve was filed as active; inactive means no such curve, though single readings can be large or run the other way; further: nearly all actives have a fitted effect of over 30% in size
Target sequence (P63096 whole entry, looked up): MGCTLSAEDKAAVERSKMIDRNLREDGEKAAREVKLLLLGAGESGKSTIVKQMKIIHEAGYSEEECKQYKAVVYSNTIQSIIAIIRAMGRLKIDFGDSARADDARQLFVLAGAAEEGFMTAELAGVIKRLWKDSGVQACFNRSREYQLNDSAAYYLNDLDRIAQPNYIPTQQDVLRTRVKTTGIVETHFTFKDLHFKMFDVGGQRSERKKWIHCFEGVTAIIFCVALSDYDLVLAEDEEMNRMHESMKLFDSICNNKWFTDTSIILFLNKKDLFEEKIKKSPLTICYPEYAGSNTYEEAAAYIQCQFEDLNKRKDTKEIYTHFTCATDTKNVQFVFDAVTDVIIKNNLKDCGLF
TR SRC2 fluor cs = Texas Red fluorescence interference in TRb-SRC2 counter-screen; TRb/SRC2 Texas Red total fluorescence interference; Potency, µM (top dose mostly 106 µM); 280,000 compounds, 0.29% hits; AID 1479; active means well fitted curve in either direction with a large enough effect; inconclusive means small, poorly fitted or top-dose-only effect
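Human TRb ligand-binding domain at 0.6 uM with 20 nM Texas Red SRC2 peptide in Tris buffer containing 1 uM T3 and 5% DMSO, incubated with compound 5 h at ambient temperature. Total fluorescence (555/632 nm) calculated as parallel + 2 × perpendicular.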
TRb SRC2 PPI = disrupts binding of human TR beta to SRC2 | Potency, µM (series often up to 106 µM), actives largely listed as inhibitors | 280,000 compounds, 0.065% hits | AID 1469 | TRbeta-SRC2 peptide binding, fluorescence polarization; receptor liganded with 1 µM T3 | P10828; further: nearly all actives have a fitted effect of over 50% in size
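Fluorescence polarization of 20 nM Texas Red SRC2 peptide (20-aa NR interaction domain) bound to 0.6 uM human TRb ligand-binding domain, with 1 uM T3, after 5 hr at ambient temperature; inhibition seen as decreased polarization.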
Tau fluor counter = counter-screen for tau fibril formation inhibitors; tau K18 P301L Alexa594 fluorescence, heparin fibrillization; Potency, µM (series often up to 57.7 µM); 280,000 compounds, 0.93% hits; further: nearly all actives have a fitted effect of over 55% in size
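Human tau K18 P301L (15 uM unlabeled, 0.24 uM Alexa 594-labeled) in 100 mM sodium acetate pH 7 with 20 uM heparin, 6 hr at 37 C. ThT 30 uM added, 1 hr ambient; Alexa 594 FP and total fluorescence read at 555/632 nm.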
Tau fibril FP = tau fibrillization inhibition (FP) | K18 P301L tau heparin fibrillization, Alexa594 FP, 6 h | Potency, µM (highest dose often 57.7 µM), most hits filed as inhibitors | 280,000 compounds, 0.39% hits | AID 1468; further: nearly all actives have a fitted effect of over 55% in size
Target sequence (P10636 561-689 P618L limits assumed): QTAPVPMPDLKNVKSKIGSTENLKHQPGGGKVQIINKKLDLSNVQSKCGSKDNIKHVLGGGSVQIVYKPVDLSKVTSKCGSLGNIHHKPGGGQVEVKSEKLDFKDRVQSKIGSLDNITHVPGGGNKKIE
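K18 P301L tau (15 uM unlabeled/0.24 uM Alexa 594-labeled, final) + compound + heparin 20 uM final; 100 mM NaOAc pH 7; 6 hr 37 C; ThT 30 uM final added, 1 hr RT; FP ex 555/em 632 nm.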
Tau ThT inhib = blocks human tau fibril formation measured by thioflavin T. recombinant tau K18 P301L, heparin-induced fibrillization, ThT fluorescence. Potency, µM (series often up to 57.4 µM), actives largely listed as inhibitors. P10636. 270,000 compounds, 2.1% hits. AID 1460; further: nearly all actives have a fitted effect of over 55% in size
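ThT emission at 510 nm, taken 1 hr after adding 30 uM dye, quantifies aggregates formed when 20 uM heparin acts on human tau K18 P301L for 6 hr at 37 C.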
Numbers stand for hits; - = inactive; ? = inconclusive; . = no result given; [ ] = dose if it differs, or a comment. Shown are actives, neighbours in structure and some others; about 3.2% of the full set was active somewhere. Unless noted, the call rests on the fitted dose curve; in most records, active means well fitted curve in the direction sought with a large enough effect; inconclusive means small, poorly fitted or top-dose-only effect, or another doubt; inactive means no such curve, though single readings can be large; an effect the other way counts as inactive or inconclusive.

SMILES | RGS12 GoLoco inh | TR SRC2 fluor cs | TRb SRC2 PPI | Tau fluor counter | Tau fibril FP | Tau ThT inhib
COc1cc(O)c2c(=O)cc(-c3ccc(OC)c(-c4c(O)cc(O)c5c(=O)cc(-c6ccc(O)cc6)oc45)c3)oc2c1 | - | - | - | ? | ? | -
CCOc1ccc(-c2cc(-c3nc(-c4cc(OC)c(OC)c(OC)c4)no3)[nH]n2)cc1 | . | - | - | - | - | ?
O=[N+]([O-])c1ccc(N=Nc2c(Cl)cc(O)cc2Cl)cc1 | - | - | - | 8.9µM[quencher] | 32µM | .
O=c1oc2ccc3ccccc3c2cc1-c1nnc(Nc2ccc(F)cc2)s1 | . | - | - | - | - | ?
COc1cccc(/C=N/N2C(=O)CSC2=S)c1O | - | - | - | ? | ? | 16µM
O=C(Nc1ccc(-c2csc(Nc3cccc(C(F)(F)F)c3)n2)cc1)c1cc([N+](=O)[O-])cc(C(F)(F)F)c1 | - | - | - | 3.55µM[quencher] | - | ?
COc1cccc(C(=O)c2sc(Nc3ccc(F)c(Cl)c3)nc2N)c1 | . | - | - | ? | - | -
Cc1[nH]c2ccccc2c1C(C#N)(C#N)C1C(=O)c2ccccc2C1=O | - | - | - | 4.5µM[quencher] | ? | 6.3µM
CO/N=C1\C[C@]2(C[C@@H]3C[C@@H](C/C=C(\C)C[C@@H](C)/C=C/C=C4\CO[C@@H]5[C@H](O)C(C)=C[C@@H](C(=O)O3)[C@]45O)O2)O[C@H](/C(C)=C/C(C)C)[C@H]1C | . | - | - | . | . | .
O=C1Nc2ccccc2/C1=N/N=C/c1cccc(O)c1 | - | - | - | ? | - | 11µM
CCOC(=O)CSc1c(-c2ccc(Cl)cc2)[nH]c2ccccc12 | - | - | - | 11.2µM[quencher] | ? | -
Cc1noc(C)c1-c1nc(N(C)C)c2ccccc2n1 | - | . | . | . | . | .
Cc1nn(CC(=O)Nc2ccc(OC(F)(F)F)cc2)c(=O)c2c(C)n(-c3ccc(Cl)cc3)nc12 | . | - | - | - | - | -
Cc1cccc(N2CCN(C(=O)Cn3sc4nc(C)cc(C)c4c3=O)CC2C)c1 (configuration not stated) | 1.41µM | - | - | - | ? | 12.6µM
CCOc1ccccc1NC(=O)c1sc2nc(C)cc(C)c2c1N | . | - | - | - | - | -
CC(C)C(=O)Nc1cccc(NC(=S)NC(=O)c2ccc([N+](=O)[O-])cc2)c1 | - | - | - | - | - | ?
Cc1[nH]c(N)nc(=S)c1CCC(=O)O | -[14.2 µM] | . | . | . | . | .
C=CCOc1ccccc1CNc1ccc2c(c1)OCCO2 | - | - | - | ? | - | 18µM
CCOC(=O)c1ccc(NC(=O)Cn2nc(SC)c(S(=O)(=O)c3ccc(Cl)cc3)c2N)cc1 | . | - | - | ? | 12.6µM | -
CC(C)[N+]1(C)C2CCC1CC(OC(=O)C(CO)c1ccccc1)C2 (configuration not stated) | - | - | - | - | - | -
COc1ccc(OC)c(NC(=O)Cn2nc3c(cc2=O)CCCC3)c1 | . | ? | - | - | - | -
O=C(NC(Cc1c[nH]c2ccccc12)C(=O)O)c1cccs1 (configuration not stated) | - | - | - | - | - | -
CC(=Nc1cccc(C)c1)c1sc2ccccc2c1O | - | - | - | ? | - | ?
Cc1ccc(C)c(NC(=S)NCc2ccc3[nH]c4c(c3c2)CCCC4)c1 | - | - | - | 13µM[quencher] | ? | ?
COc1ccc2c(c1)CCc1sc(NC(=O)c3ccco3)nc1-2 | - | - | - | 14µM[quencher] | - | 13µM
SMILES | RGS12 GoLoco inh | TR SRC2 fluor cs | TRb SRC2 PPI | Tau fluor counter | Tau fibril FP | Tau ThT inhib
O=C1N=C(N2CCN(c3ccccc3)CC2)S/C1=C\c1ccco1 | - | - | - | - | - | 14µM
COc1ccc(NC(=S)Nc2ccccc2)c(OC)c1 | - | - | - | - | - | -
Cc1cc(C)n(-c2cc(C(C)(C)C)nc3c(-c4ccccc4)cnn23)n1 | - | - | - | - | - | -
O=C1NC(=O)C(c2ccccc2[N+](=O)[O-])=C1Nc1ccc(O)c(Cl)c1 | - | - | - | ? | ? | 7.94µM
Cc1ccccc1NC(=S)NCc1ccc2[nH]c3c(c2c1)CCCC3 | - | - | - | - | - | -
CC(C)OCCCN1C(=O)c2[nH]nc(-c3ccccc3O)c2C1c1cccc(OCc2ccccc2)c1 (configuration not stated) | . | - | - | - | ? | -
CN(C)NC1=CC(=[N+]2CCCC2)CC(C)(C)C1 | - | - | - | - | - | -
CCCCc1ccc(NC(=S)Nc2ccc(Nc3ccc(OC)cc3)cc2)cc1 | - | - | - | 7.9µM[quencher] | ? | 8.9µM
CCOc1ccc(NC(=O)N2CCOc3ccccc32)cc1 | . | - | - | ? | - | -
C(=C\c1ccccn1)/c1ccccn1 | - | - | - | - | - | -
Cc1cc2c(c(=O)o1)[C@H](O)[C@H]1O[C@@H]1C2=O | . | -[11.2 µM] | -[11.2 µM] | -[11.6 µM] | -[11.6 µM] | ?
O=C(Nc1cc(Cl)cc(Cl)c1)c1ccc(F)c(S(=O)(=O)NCc2ccccc2Cl)c1 | . | - | - | ? | 8.91µM | -
CC1=C(C(=O)O)N2C(=O)C(NC(=O)C(N)c3ccccc3)C2SC1 (configuration not stated) | - | - | - | - | - | -
CCN1/C(=C/C(C)=C/c2sc3ccccc3[n+]2CC)Sc2ccccc21 | - | 20µM[fluorescent] | ? | 0.45µM[fluorescent] | ? | 1.6µM
COc1ccc(CCn2c(NN=C(C)C)nc3c2c(=O)[nH]c(=O)n3C)cc1 | - | - | - | ? | ? | 22µM
O=C(CNc1ccc2ccccc2c1)N/N=C/c1ccc([N+](=O)[O-])o1 | - | - | - | 14µM[quencher] | - | ?
COc1ccc(COc2cc(-c3cccc(OC)c3)nc3ccc(NC(C)=O)cc23)cc1 | - | - | - | - | ? | -
Cc1ccc(CCNC(=O)CCCn2c(=O)c3cccn3c3ccc(F)cc32)cc1 | . | - | - | - | - | -
CCSC1=NSC2=NC(=O)/C(=C\c3coc4ccccc4c3=O)C(=N)N12 | - | - | - | ? | - | 25µM
O=C(Nc1cccc(-c2csc(Nc3cccc(C(F)(F)F)c3)n2)c1)c1ccccc1 | - | - | - | 8.91µM[quencher] | - | ?
O=C(NCCSc1c(-c2ccccc2)[nH]c2ccccc12)c1cc2ccccc2oc1=O | - | - | - | 7.1µM[quencher] | - | ?
O=C(Nc1cccc(-c2csc(Nc3ccccc3)n2)c1)c1ccccc1 | - | - | - | 12.6µM[quencher] | - | ?
Oc1c(Cl)cc(Cl)cc1C=Nc1ccc2c(c1)OCCO2 | - | - | - | - | - | 15.8µM
Cc1cc(N2CCOCC2)nc2ccc(NC(=S)NCc3ccc4c(c3)OCO4)cc12 | - | - | - | 14µM[quencher] | ? | ?

Screening results from PubChem BioAssay.
